A short description of test [1]: qHTS assay for small molecule agonists of the antioxidant response element (ARE) signaling pathway measured by Nrf2-dependant transcriptional activity - cell viability counter screen (AID 720653; active = well fitted curve in the direction sought with a large enough effect in the repeat runs; an effect the other way counts as inactive or inconclusive; note: % is set by controls: 0 for no effect and ±100 for the full control effect). To be noted: ARE-bla HepG2 viability, CellTiter-Glo ATP luminescence, 16 h; max response: active compounds read low. Summed up:
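Cytotoxicity counter screen: intracellular ATP quantified by CellTiter-Glo luminescence in the same ARE-bla HepG2 plates, after 16 h compound exposure and a 2 h beta-lactamase substrate step.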
A general note: Quantitative high-throughput screening tests each substance at several concentrations.

Test [2] in a line: qHTS Assay for Identifying Gametocytocidal Compounds (AID 743244; active = well fitted curve in the direction sought with a large enough effect; an effect the other way counts as inactive or inconclusive;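 note: % is set by controls: 0 for no effect and ±100 for the full control effect; actives lower the fluorescent signal which means gametocytes are killed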). To be noted: P. falciparum 3D7 stage III-V gametocytes, alamarBlue, 72 h; max response: active compounds read low. Summed up:
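A resazurin-based viability read-out was applied to mature P. falciparum gametocytes: 72 h compound treatment, then 24 h dye incubation, with falling fluorescence signalling gametocytocidal effect.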

The nature of test [3]: qHTS assay for cell viability of HEK293 cells (AID 743288; active = well fitted curve in the direction sought with a large enough effect; an effect the other way counts as inactive or inconclusive; note: % is set by controls: 0 for no effect and ±100 for the full control effect; nearly all actives have a fitted effect of over 50% in size). To be noted: ATP luminescence (CellTiter-Glo), 18 h; max response: active compounds read low. In outline:
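Steps: plate 2,000 parental HEK293 cells per well; incubate ≥5 h, 37 C; add compounds in DMSO; incubate 18 h, 37 C; add CellTiter-Glo; wait 30 min at room temperature; read luminescence.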

A short description of test [4]: qHTS assay for cell viability of the p53RE-bla HCT-116 cell line (AID 743292; active = well fitted curve in the direction sought with a large enough effect; an effect the other way counts as inactive or inconclusive; note: % is set by controls: 0 for no effect and ±100 for the full control effect; nearly all actives have a fitted effect of over 55% in size). Summed up: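 In this qHTS counter-screen, metabolically competent p53RE-bla HCT-116 cells were counted via their ATP content. Compounds were applied for 16 h at 37 C and luciferase-coupled luminescence was measured.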
The conditions of test [5]: Ebola virus entry assay, ratio channel.
The conditions of test [6]: Ebola virus entry assay, green channel fluorescence.
The conditions of test [7]: Ebola virus entry assay, reporter ratio channel; Channel type: primary.
The conditions of test [8]: Ebola virus entry assay, blue channel (ratio component).

“And” between values parts separate entries of the source, which are not always exact repeats. Identical values can stand only once. A number with no mark means an inactive call. Records with an inconclusive call do not appear. For part of these data: Results with a measured potency or affinity are listed apart. The source made the active and inactive calls. Unless noted, the rule behind the calls is not given here.

Consider `CCO/N=C(\CC)C1=C(O)CC(c2c(C)cc(C)cc2C)CC1=O` (stereo not drawn), for which the max response in test [1] was 1.75%; in test [2] it was 13.9%; in test [3], -20.6%. Also, the Potency result in test [4] was “inactive”. Also, the outcome in test [5], in test [6], in test [7] and in test [8] was inactive.

For `O=C1NS(=O)(=O)c2ccccc21`, the outcome in test [5], in test [6], in test [7] and in test [8] was inactive.

On to `c1cc2ccc3cccc4ccc(c1)c2c34`, for which the max response in test [1] is -6.01% and -15.3%; in test [3], -10.7% and -22.9%. For the same molecule, the Potency entry in test [4] is “inactive”. The result in test [5], in test [6], in test [7] and in test [8] was inactive.

One may read the AC50 as the concentration giving half of the maximal activity seen. For the molecule `CCCCCCCCCCCCCC[N+](C)(C)C`, the AC50 in test [5] and in test [7] was 25.1 µM (active) each time.

Consider `Oc1ccc2c3c1O[C@H]1[C@@H](O)C=C[C@H]4[C@@H](C2)NCC[C@@]341`, for which the max response in test [2] is 4.91%. For the same molecule, the outcome in test [5], in test [6], in test [7] and in test [8] was inactive.

For the molecule `C[N+](C)(C)CC(=O)O`, the max response in test [2] is -4.91%. Further, the result in test [5], in test [6], in test [7] and in test [8] was inactive.

As to `O=[N+]([O-])c1cc([N+](=O)[O-])c2ccccc2c1`, the max response in test [1] is -11.7%; in test [2], -17.3%; in test [3], -3.94%. Also, the Potency entry in test [4] was “inactive”. Further, the result in test [5], in test [6], in test [7] and in test [8] was inactive.

On to `CC1(C)CC/C(=C/c2ccc(Cl)cc2)C1(O)Cn1cncn1` (stereo not drawn), for which the max response in test [2] is -5.52%. The result in test [5], in test [6], in test [7] and in test [8] was inactive.

As to `CC(C)Oc1cccc(NC(=O)c2ccccc2C(F)(F)F)c1`, the values for the max response in test [1], in test [2] and in test [3] were -3.23%, 15.7% and -13.1%, respectively. For the same molecule, the Potency result in test [4] is “inactive”. Moreover, the outcome in test [5], in test [6], in test [7] and in test [8] was inactive.

`Nc1ccc(Cl)cc1N`: the max response is -19.8% in test [1]; -15.5% in test [2]; -8.79% and -16.5% in test [3]. In test [4], the Potency entry was “inactive”. Besides, the result in test [5], in test [6] and in test [8] was inactive. Moreover, the concentration at half-maximal activity (AC50) in test [7] was 35.5 µM (active).

For `CCOP(=O)(NC(C)C)Oc1ccc(SC)c(C)c1` (stereo not drawn), the max response is -14.8% and -8.95% in test [1]; 14.8% in test [2]; -28.9% and -13.9% in test [3]. Further, in test [4], the Potency entry was “inactive”. The outcome in test [5], in test [6], in test [7] and in test [8] was inactive.

On to `Nc1ccc(Sc2ccc(N)cc2)cc1`, for which the max response is 10% and -10.9% in test [1]; 1.17% and -4.98% in test [3]. Further, the Potency entry in test [4] was “inactive”. Moreover, the result in test [5], in test [6], in test [7] and in test [8] was inactive.

As for `O=[N+]([O-])c1c(Cl)c(Cl)cc(Cl)c1Cl`, the max response is 0.0593% in test [1], -14.2% in test [2] and -0.234% in test [3]. In addition, in test [4], the Potency result is “inactive”. Moreover, the outcome in test [5], in test [6], in test [7] and in test [8] was inactive.

For the molecule `COc1ccc(C(c2ccc(OC)cc2)C(Cl)(Cl)Cl)cc1`, the max response in test [1] is 5.23% and -7.02% and -11.5%; in test [2], -11%; in test [3] it was -23.2% and -28.9% and -19.6%. The Potency result in test [4] was “inactive”. The AC50 in test [5] and in test [7] was 22.4 µM (active) throughout. Besides, in test [6], the molecule was classed as inactive.

With `OCc1c[nH]c2ccccc12`, the outcome in test [5], in test [6], in test [7] and in test [8] was inactive.

As to `CCCCC(CC)COC(=O)c1ccccc1C(=O)OCC(CC)CCCC` (stereo not drawn), the max response is -8.88% and -12.5% in test [1]; 10.4% in test [2]; -14% and -11% in test [3]. Further, the Potency result in test [4] was “inactive”. In addition, the result in test [5], in test [6], in test [7] and in test [8] was inactive.

In the case of `ClC1=C(Cl)[C@]2(Cl)[C@@H]3[C@@H]4C[C@@H]([C@H]5O[C@@H]45)[C@@H]3[C@@]1(Cl)C2(Cl)Cl`, the max response in test [1] was -16.9%; in test [3], -27.3%. For the same molecule, the Potency entry in test [4] was “inactive”. The AC50 in test [5] and in test [7] was 5.62 µM (active) each time. For the same molecule, the outcome in test [6] and in test [8] was inactive.

For `Nc1ccc(Cl)cc1`, the max response in test [1] was -5.98%; in test [2], 4.15%; in test [3] it was -6.22%. Besides, the Potency entry in test [4] was “inactive”. For the same molecule, the outcome in test [5], in test [6], in test [7] and in test [8] was inactive.

In the case of `Nc1ccc([N+](=O)[O-])cc1`, the values for the max response in test [1], in test [2] and in test [3] were -0.336%, -13.4% and -4.75%, respectively. Moreover, the Potency entry in test [4] was “inactive”. Further, the outcome in test [5], in test [6], in test [7] and in test [8] was inactive.

Regarding `CC(C)(C)C(O)C(Oc1ccc(Cl)cc1)n1cncn1` (stereo not drawn), the max response was -9.81% in test [1], 12.8% in test [2] and -2.21% in test [3]. Also, in test [4], the Potency result is “inactive”. Besides, the result in test [5], in test [6], in test [7] and in test [8] was inactive.

On to `C=CC(=O)NCNC(=O)C=C`, for which the max response is 1.98% and -12.5% in test [1]; 11% in test [2]; 3.56% and -2.17% in test [3]. Moreover, the Potency result in test [4] was “inactive”. Also, the outcome in test [5], in test [6], in test [7] and in test [8] was inactive.

For `NC(CO)C(=O)NNCc1ccc(O)c(O)c1O` (stereo not drawn), the outcome in test [5], in test [6], in test [7] and in test [8] was inactive.

Consider `O=S(=O)(c1ccc(Cl)cc1)c1ccc(Cl)cc1`, for which the max response in test [1] was -11% and -26.7% and -18.8%; in test [2], -16%; in test [3], -6.49% and -9.97% and -17.8%. Besides, the Potency entry in test [4] was “inactive”. The result in test [5], in test [6], in test [7] and in test [8] was inactive.

For the origin of these results see PubChem BioAssay (NCATS).
